The text below walks through data of ChEMBL document CHEMBL1961873, “Compounds: GSK PKIS; Assays: Nanosyn kinase panel” (2012).

The structures appear in SMILES notation.

Assay [1] has as its target Platelet-derived growth factor receptor beta (Homo sapiens) (UniProt P09619). The following applies: at 1 µM.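 Also: each value is a mean percent inhibition.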
The target of assay [2] is Tyrosine-protein kinase FRK (Homo sapiens) (UniProt P42685). The following applies: at 0.1 µM.
The target is the same in assay [3]. The note with it: at 1 µM.
In assay [4] the target is Protein-tyrosine kinase 2-beta (Homo sapiens) (UniProt Q14289). The following applies: at 0.1 µM.
Assay [5] shares this target. The note with it: at 1 µM.
For assay [6], the target named is Proto-oncogene tyrosine-protein kinase receptor Ret (Homo sapiens) (UniProt P07949). The note with it: at 0.1 µM.
Assay [7] shares this target. The following applies: at 1 µM.
Assay [8] deals with Proto-oncogene tyrosine-protein kinase receptor Ret (Homo sapiens), P07949 [V804L]. The note with it: at 0.1 µM.
The test system is the same in assay [9]. The note with it: at 1 µM.
Assay [10] has as its system Proto-oncogene tyrosine-protein kinase receptor Ret (Homo sapiens), P07949 [Y791F]. The note with it: at 0.1 µM.
The test system is the same in assay [11]. The following applies: at 1 µM.
Assay [12] has as its target Macrophage-stimulating protein receptor (Homo sapiens) (UniProt Q04912). The note with it: at 0.1 µM.
For assay [13] the target is unchanged. The following applies: at 1 µM.
Assay [14] addresses Proto-oncogene tyrosine-protein kinase ROS (Homo sapiens) (UniProt P08922). The note with it: at 0.1 µM.
The target is the same in assay [15]. The note with it: at 1 µM.
The target in assay [16] is Proto-oncogene tyrosine-protein kinase Src (Homo sapiens) (UniProt P12931). The note with it: at 0.1 µM.
For assay [17] the target is unchanged. The note with it: at 1 µM.
In assay [18] the target is Tyrosine-protein kinase Srms (Homo sapiens) (UniProt Q9H3Y6). The note with it: at 0.1 µM.
Assay [19] has the same target. The following applies: at 1 µM.
Assay [20] concerns the target Tyrosine-protein kinase SYK (Homo sapiens) (UniProt P43405). The following applies: at 0.1 µM.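 Also: reported percentages are mean inhibition values for SYK.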

Tyrosine-protein kinase FRK (Homo sapiens), sequence (P42685 whole entry): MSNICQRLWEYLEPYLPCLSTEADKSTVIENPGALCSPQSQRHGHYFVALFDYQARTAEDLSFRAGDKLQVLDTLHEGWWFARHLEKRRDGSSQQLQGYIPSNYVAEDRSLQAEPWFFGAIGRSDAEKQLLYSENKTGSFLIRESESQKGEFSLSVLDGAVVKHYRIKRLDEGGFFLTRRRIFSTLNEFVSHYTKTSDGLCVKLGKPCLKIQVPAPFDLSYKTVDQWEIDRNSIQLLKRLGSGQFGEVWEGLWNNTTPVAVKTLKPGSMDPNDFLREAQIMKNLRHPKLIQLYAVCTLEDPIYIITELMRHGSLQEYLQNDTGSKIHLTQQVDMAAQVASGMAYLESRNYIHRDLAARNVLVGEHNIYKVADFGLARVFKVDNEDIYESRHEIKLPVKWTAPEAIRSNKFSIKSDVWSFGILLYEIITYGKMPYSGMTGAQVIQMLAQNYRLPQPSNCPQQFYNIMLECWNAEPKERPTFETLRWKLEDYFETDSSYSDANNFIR
Proto-oncogene tyrosine-protein kinase ROS (Homo sapiens), sequence (P08922 whole entry): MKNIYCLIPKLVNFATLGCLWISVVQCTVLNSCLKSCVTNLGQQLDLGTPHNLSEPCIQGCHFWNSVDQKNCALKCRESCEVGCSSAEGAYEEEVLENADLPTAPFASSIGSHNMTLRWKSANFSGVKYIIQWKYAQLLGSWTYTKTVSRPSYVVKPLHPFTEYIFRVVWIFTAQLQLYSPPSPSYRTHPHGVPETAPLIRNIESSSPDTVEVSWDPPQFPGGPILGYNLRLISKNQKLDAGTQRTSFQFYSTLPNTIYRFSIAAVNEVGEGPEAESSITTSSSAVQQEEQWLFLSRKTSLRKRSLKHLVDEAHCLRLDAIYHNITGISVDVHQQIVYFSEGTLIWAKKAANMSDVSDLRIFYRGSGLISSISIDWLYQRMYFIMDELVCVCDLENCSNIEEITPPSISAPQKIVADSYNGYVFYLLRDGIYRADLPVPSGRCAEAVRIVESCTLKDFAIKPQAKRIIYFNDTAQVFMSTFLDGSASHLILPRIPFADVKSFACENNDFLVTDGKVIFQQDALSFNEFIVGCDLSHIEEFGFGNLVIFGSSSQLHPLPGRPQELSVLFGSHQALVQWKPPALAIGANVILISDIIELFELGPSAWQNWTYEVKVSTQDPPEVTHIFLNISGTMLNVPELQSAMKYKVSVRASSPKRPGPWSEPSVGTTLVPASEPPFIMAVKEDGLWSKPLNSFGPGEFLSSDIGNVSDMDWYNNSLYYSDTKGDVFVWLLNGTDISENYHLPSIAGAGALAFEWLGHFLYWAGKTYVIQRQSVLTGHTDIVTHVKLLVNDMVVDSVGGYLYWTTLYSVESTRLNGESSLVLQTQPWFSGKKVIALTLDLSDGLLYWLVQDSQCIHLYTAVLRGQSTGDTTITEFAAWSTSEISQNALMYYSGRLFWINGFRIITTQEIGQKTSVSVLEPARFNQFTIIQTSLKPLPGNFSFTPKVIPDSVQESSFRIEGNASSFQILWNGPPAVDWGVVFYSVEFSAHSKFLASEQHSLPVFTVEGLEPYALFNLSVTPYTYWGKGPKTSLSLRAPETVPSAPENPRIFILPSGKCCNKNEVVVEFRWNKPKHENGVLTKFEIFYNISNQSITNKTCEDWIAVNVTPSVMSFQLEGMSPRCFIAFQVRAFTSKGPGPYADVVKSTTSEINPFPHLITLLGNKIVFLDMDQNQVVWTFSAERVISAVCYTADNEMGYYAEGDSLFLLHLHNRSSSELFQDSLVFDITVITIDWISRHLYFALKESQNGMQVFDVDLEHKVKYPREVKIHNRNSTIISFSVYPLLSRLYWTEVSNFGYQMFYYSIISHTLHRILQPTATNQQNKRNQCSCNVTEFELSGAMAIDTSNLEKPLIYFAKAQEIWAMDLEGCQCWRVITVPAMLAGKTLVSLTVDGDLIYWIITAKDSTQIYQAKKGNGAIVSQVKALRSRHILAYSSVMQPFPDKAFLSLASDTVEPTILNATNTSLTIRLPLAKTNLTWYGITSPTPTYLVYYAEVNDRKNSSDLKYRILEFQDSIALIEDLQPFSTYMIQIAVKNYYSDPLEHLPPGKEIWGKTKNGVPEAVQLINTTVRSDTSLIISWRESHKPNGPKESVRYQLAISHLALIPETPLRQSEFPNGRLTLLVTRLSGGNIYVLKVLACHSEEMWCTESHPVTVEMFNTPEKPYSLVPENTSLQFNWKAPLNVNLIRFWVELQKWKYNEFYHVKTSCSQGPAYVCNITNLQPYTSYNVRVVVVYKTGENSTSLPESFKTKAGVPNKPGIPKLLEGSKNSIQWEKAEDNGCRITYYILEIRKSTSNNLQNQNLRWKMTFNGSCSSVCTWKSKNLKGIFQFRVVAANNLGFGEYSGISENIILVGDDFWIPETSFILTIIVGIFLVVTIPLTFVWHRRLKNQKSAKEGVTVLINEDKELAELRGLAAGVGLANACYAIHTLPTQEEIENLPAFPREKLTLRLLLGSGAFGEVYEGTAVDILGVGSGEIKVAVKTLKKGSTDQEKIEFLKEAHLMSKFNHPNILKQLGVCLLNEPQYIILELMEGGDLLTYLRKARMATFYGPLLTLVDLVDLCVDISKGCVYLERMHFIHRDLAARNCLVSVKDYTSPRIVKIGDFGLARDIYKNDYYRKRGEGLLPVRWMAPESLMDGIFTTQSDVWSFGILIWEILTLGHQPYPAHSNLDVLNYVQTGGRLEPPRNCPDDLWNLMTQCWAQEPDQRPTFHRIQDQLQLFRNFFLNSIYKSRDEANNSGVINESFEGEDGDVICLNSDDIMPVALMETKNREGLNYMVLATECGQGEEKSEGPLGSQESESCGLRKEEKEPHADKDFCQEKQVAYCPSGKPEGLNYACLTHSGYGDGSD
Tyrosine-protein kinase Srms (Homo sapiens), sequence (Q9H3Y6 whole entry): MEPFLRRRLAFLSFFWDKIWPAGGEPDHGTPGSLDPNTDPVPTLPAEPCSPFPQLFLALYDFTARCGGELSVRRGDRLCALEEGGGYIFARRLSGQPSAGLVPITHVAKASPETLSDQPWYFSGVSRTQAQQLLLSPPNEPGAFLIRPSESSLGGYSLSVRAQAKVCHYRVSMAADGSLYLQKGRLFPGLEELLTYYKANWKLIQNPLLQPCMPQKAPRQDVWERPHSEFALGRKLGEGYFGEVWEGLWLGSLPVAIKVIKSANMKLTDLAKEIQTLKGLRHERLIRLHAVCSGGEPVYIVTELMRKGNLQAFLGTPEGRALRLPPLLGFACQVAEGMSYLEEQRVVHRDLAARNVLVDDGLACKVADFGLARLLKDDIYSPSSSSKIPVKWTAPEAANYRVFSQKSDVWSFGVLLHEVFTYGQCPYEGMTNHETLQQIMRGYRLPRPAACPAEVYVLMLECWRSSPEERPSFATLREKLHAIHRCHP
Proto-oncogene tyrosine-protein kinase receptor Ret (Homo sapiens), P07949 [V804L], sequence (P07949 whole entry V804L): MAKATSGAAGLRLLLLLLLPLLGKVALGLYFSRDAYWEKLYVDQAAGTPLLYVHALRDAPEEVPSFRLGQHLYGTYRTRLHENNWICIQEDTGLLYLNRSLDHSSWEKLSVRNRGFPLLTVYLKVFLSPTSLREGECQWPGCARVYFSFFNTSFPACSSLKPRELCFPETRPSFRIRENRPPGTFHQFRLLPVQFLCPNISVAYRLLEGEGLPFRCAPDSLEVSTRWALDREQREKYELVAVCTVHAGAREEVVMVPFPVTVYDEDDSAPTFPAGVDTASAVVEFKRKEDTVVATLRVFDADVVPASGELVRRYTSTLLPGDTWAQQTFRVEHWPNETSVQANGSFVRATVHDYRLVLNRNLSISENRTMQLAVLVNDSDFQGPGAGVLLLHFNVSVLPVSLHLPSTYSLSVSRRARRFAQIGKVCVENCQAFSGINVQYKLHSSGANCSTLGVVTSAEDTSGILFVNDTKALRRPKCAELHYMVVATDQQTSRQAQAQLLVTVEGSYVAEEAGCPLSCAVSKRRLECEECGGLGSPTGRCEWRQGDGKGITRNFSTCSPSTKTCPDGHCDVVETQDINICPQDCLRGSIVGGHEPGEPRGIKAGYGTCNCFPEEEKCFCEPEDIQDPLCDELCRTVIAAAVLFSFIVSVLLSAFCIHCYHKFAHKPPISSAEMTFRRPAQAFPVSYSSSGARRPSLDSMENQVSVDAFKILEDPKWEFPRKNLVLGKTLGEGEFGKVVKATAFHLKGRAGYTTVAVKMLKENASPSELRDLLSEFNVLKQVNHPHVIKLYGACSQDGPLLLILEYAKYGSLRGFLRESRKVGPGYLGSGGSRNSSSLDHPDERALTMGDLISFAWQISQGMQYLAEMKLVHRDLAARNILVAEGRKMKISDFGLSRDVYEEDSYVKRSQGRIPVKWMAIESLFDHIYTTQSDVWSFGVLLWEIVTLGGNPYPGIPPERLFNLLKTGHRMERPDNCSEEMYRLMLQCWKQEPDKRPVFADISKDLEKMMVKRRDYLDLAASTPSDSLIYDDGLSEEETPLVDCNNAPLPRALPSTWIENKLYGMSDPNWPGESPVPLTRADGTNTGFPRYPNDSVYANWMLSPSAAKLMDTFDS
Proto-oncogene tyrosine-protein kinase receptor Ret (Homo sapiens), sequence (P07949 whole entry): as the sequence (P07949 whole entry V804L) above, with L804V counted along it
Proto-oncogene tyrosine-protein kinase receptor Ret (Homo sapiens), P07949 [Y791F], sequence (P07949 whole entry Y791F): as the sequence (P07949 whole entry V804L) above, with Y791F, L804V counted along it
Proto-oncogene tyrosine-protein kinase Src (Homo sapiens), sequence (P12931 2-536 limits assumed): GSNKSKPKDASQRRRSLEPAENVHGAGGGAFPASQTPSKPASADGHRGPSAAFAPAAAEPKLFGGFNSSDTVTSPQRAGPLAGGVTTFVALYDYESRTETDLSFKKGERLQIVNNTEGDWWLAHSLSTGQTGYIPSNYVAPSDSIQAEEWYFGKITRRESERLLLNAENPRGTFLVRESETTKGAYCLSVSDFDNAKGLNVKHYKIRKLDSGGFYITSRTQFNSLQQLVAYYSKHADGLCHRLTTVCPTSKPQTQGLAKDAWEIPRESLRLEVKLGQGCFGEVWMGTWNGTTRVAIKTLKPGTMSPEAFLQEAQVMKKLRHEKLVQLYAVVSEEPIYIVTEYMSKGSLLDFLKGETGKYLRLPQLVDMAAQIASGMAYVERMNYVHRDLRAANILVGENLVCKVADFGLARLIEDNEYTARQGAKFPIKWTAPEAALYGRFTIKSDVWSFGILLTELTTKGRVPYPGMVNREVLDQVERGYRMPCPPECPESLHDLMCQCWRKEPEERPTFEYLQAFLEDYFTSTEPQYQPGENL

In general, inhibition refers to the relative decrease from the control value, in per cent. On to `Cc1cccc2c1NC(=O)/C2=N\Nc1ccc(S(N)(=O)=O)cc1`, for which the inhibition in assay [1] worked out at 10.2%; in assay [2] it was 1.71%; in assay [3], 0.62%; in assay [4], 3.22%; in assay [5] it was 9.89%; in assay [6], 1.83%. For the same compound, the inhibition in assay [7] worked out at 5.76%; in assay [8], 3.14%; in assay [9], 7.11%; in assay [10] it was 2.74%; in assay [11], 18.8%; in assay [12], 4.93%. The inhibition in assay [13] is 2.48%; in assay [14], 2.26%; in assay [15], 1.51%; in assay [16], 4.47%; in assay [17] it was 6.45%; in [18], -0.7%. Also, the inhibition in assay [19] was -2.11%; in assay [20], 3.45%.
For `COc1ccc(-c2cc3c(N)ncnc3o2)cc1`, the inhibition is 11.2% in assay [1]; 0.49% in assay [2]; 0.16% in [3]; -4.88% in [4]; 8.21% in [5]; -1.19% in assay [6]. Moreover, the inhibition in assay [7] was 0.94%; in assay [8], 0.48%; in assay [9] it was 2.98%; in [10] it was 2.13%; in assay [11] it was 4.56%; in assay [12], -4.17%. Moreover, the inhibition is -1.06% in assay [13]; 2.19% in assay [14]; 4.11% in assay [15]; -1.14% in assay [16]; 7.59% in [17]; 1.52% in assay [18]. Further, the figures for the inhibition in assay [19] and in [20] were 3.06% and 0.62%, respectively.
As to `NS(=O)(=O)c1ccc(Nc2ncc(-c3ccccc3)o2)cc1`, the inhibition in assay [1] came to 46.6%; in assay [2], 1.2%; in assay [3], 1.36%; in assay [4], 10.6%; in assay [5], 19.8%; in assay [6], 3.66%. The inhibition came to 7.66% in assay [7]; 3.57% in assay [8]; 10% in assay [9]; 0.77% in assay [10]; 7.3% in assay [11]; 4% in assay [12]. The inhibition was 6.45% in [13]; 3.2% in assay [14]; 13.1% in assay [15]; 1.97% in assay [16]; 18.3% in assay [17]; -0.76% in assay [18]. Also, the inhibition in assay [19] amounted to 0.22%; in assay [20], 3.95%.
As to `c1cc(-c2cnn3nc(N4CCOCC4)ccc23)nc(NC2CC2)n1`, the inhibition in assay [1] was 51.7%; in [2], 1.71%; in assay [3], 1.99%; in assay [4] it was 15.8%; in assay [5], 15.4%; in [6], 5.62%. The inhibition in assay [7] was 15.6%; in assay [8], 3.15%; in [9], 8.37%; in assay [10], 6.04%; in assay [11], 16.2%; in assay [12], -1.82%. In addition, the inhibition in assay [13] is 1.76%; in assay [14], 5.66%; in assay [15] it was 23.7%; in assay [16] it was 10.1%; in assay [17], 8.4%; in assay [18] it was 0.68%. Also, the figures for the inhibition in assay [19] and in assay [20] were -0.4% and 3.54%, respectively.
With `c1ccc(COc2ccc(Nc3ncnc4ccc(-c5ccco5)cc34)cc2)cc1`, the inhibition was 0.57% in [1]; -0.18% in assay [2]; 0.89% in [3]; -2.12% in assay [4]; 1.9% in [5]; 1.71% in assay [6]. The inhibition is 2.96% in assay [7]; 1.93% in assay [8]; 2.59% in [9]; 1.88% in assay [10]; 1.21% in assay [11]; 4.01% in [12]. Also, the inhibition in [13] came out at 7.76%; in [14], 2.59%; in assay [15], 3.28%; in assay [16] it was 0.54%; in assay [17], 1.64%; in assay [18], 0.68%. The results for the inhibition in [19] and in assay [20] were 0.99% and -0.45%, respectively.
Consider `COc1cc(Nc2nccc(Nc3ccc4c(C)n[nH]c4c3)n2)cc(OC)c1OC`, for which the inhibition was 87.5% in [1]; 1.94% in assay [2]; 11.5% in [3]; 25.2% in assay [4]; 84.3% in [5]; 51.1% in assay [6]. Further, the inhibition in assay [7] was 84%; in assay [8] it was 25.3%; in [9], 68.7%; in assay [10], 57.5%; in [11] it was 82.4%; in assay [12], 6.16%. For the same compound, the inhibition stood at 34.4% in [13]; 40.6% in assay [14]; 70% in assay [15]; 68.4% in assay [16]; 92.1% in assay [17]; 4.33% in [18]. Besides, the inhibition is 12.6% in assay [19] and -1.75% in assay [20].
On to `O=C(O[C@H]1CN[C@H](C#Cc2cc3ncnc(Nc4ccc(Cc5ccccc5)cc4)c3s2)C1)N1CCOCC1`, for which the inhibition was 0.85% in assay [1]; 1.3% in [2]; 1.99% in assay [3]; 0.11% in assay [4]; -6.94% in assay [5]; 3.39% in assay [6]. The inhibition in assay [7] is 5.06%; in assay [8] it was 1.75%; in assay [9] it was 2.21%; in assay [10] it was 1.94%; in assay [11] it was 4.61%; in assay [12], 2.34%. The inhibition in assay [13] was 3.27%; in [14], -0.61%; in assay [15], 2.78%; in assay [16], 3.84%; in assay [17] it was 7.75%; in assay [18], -3.02%. For the same compound, the inhibition in [19] was -2.02%; in assay [20], -0.1%.
For the compound `NS(=O)(=O)c1ccc(N/N=C2\C(=O)Nc3ccc4ncccc4c32)cc1`, the inhibition worked out at 82.8% in assay [1]; 0.32% in assay [2]; 4.11% in assay [3]; 6.43% in assay [4]; 43.2% in assay [5]; 37.3% in [6]. Further, the inhibition stood at 78.9% in assay [7]; 57.7% in assay [8]; 82.7% in assay [9]; 45.3% in [10]; 77.7% in assay [11]; 2.25% in assay [12]. For the same compound, the inhibition in assay [13] was 13.3%; in assay [14] it was 8.1%; in assay [15], 35.3%; in assay [16] it was 19.3%; in assay [17], 71.1%; in assay [18], -0.11%. Further, the inhibition in assay [19] is 3.96%; in assay [20], -9.38%.
`COC(=O)c1sc(-n2cnc3cc(OC)c(OC)cc32)cc1OCc1ccccc1C(F)(F)F`: the inhibition in assay [1] was 54.9%; in assay [2] it was 2.68%; in assay [3], 2.31%; in assay [4], 11.6%; in assay [5] it was 10.7%; in assay [6], 24.8%. Further, the inhibition in [7] was determined as 64.5%; in [8] it was 9.09%; in assay [9], 27.8%; in assay [10], 25.1%; in assay [11] it was 52.3%; in assay [12], 0.58%. For the same compound, the inhibition is 1.46% in [13]; 6.32% in assay [14]; 12.3% in assay [15]; 1.51% in assay [16]; 24.7% in [17]; -2.13% in [18]. In addition, the inhibition was -3.45% in [19] and -5.15% in assay [20].
